The list is not random: actives were taken first. Their share in the collection is about 1.5%.
ANO1 block: blocks the mouse calcium-activated chloride channel TMEM16A; Q8BHY3; HEK293 TMEM16A/YFP iodide influx fluorescence, ionomycin; normalized B-score (activity score, 25-100; higher = stronger inhibition) at 10 µM; hit rate 1.2% among 310,000;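 active = ratio plate-corrected score three or more library SD toward inhibition, starting fluorescence score within five deviations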;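 also: score derived from kinetic fluorescence span divided by baseline fluorescence per well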
DAGLB inh: blocks human DAGLB lipase activity | hit rate 0.059% among 340,000 | inhibition, % at 5.17 µM | HEK293T DAGLB membrane lysate, EnzChek fluorogenic substrate | Q8NCG7 | AID 504411; in the data active = inhibition above about 34%;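 also: 0% = enzyme with vehicle and 100% = wells lacking enzyme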
ABCB6 inh 2: human ABCB6 transporter inhibition; Q9NP58; K562-ABCB6 porphyrin accumulation, flow cytometry, 1 h; stronger effect = lower value; fluorescence ratio to DMSO, % at 10 µM; hit rate 0.19% among 360,000; AID 602162;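 active = fluorescence ratio to DMSO below 75%, the collection mean minus 3 SD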;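 also: signal is porphyrin accumulated inside mitochondria; 100% equals median channel fluorescence of DMSO control wells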
Target sequence (Q9NP58 whole entry, looked up): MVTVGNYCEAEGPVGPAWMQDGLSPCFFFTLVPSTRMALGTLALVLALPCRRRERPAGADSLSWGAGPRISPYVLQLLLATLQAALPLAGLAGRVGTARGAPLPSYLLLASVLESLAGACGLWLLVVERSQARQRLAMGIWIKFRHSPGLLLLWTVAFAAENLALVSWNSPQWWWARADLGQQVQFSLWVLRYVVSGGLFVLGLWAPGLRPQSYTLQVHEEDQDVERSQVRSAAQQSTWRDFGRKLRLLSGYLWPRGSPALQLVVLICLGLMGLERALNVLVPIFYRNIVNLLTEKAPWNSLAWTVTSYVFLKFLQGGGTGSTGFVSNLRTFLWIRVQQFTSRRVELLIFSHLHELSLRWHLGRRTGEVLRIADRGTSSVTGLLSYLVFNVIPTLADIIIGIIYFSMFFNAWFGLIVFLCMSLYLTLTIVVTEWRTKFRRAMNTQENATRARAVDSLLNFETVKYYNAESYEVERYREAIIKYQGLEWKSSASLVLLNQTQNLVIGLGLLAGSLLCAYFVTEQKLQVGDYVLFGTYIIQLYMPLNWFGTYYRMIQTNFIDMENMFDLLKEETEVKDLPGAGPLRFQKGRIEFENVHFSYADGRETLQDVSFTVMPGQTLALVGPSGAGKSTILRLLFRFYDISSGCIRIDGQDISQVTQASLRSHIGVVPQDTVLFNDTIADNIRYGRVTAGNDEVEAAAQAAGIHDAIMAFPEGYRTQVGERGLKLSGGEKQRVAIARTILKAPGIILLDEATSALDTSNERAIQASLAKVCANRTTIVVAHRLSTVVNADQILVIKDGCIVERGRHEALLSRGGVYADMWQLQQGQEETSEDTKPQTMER
iPSC survival up: enhancers of human iPSC single-cell survival. survival enhancement, % at 20 µM. hit rate 0.044% among 360,000. hiPSC single-cell survival, ATPlite luminescence; 100% = ROCK inhibitor wells, 0% = DMSO; in the data active = survival enhancement above about 18%;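 also: cells exposed to compounds for 16 hours before the ATP read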
TMEM16A act: activates or potentiates the mouse TMEM16A chloride channel | B-score at 10 µM | HEK293 TMEM16A/YFP-H148Q/I152L, iodide quench fluorescence; stronger effect = lower value | hit rate 0.3% among 340,000;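 active = fluorescence-ratio B-score plate-corrected deviation score at least 3 library SD below zero, with starting fluorescence score within 5 deviations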;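 also: channel opened by trigger with iodide after compound preincubation; score built on the fluorescence ratio of max minus min over baseline; more negative score means more quench and so TMEM16A activation or potentiation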
TMEM16A reconf: reconfirmed blocker of mouse TMEM16A calcium-activated chloride channel; shares compounds with ANO1 block; HEK293 TMEM16A/YFP-H148Q, iodide quench fluorescence; ionomycin added to raise cell calcium; inhibition, % at 10 µM; hit rate 39% among 2,300; AID 652189;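 active = mean duplicate percent inhibition, scaled so buffer wells are 0 and the reference blocker 100, over three buffer SD above buffer mean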
HEK293 Ca mobil: alters calcium mobilization in TMEM16A HEK293 cells, counter-screen. calcium response (% of ionomycin), % at 10 µM. shares compounds with ANO1 block. hit rate 2% among 2,300. TMEM16A/YFP HEK293, Fluo4 calcium mobilization;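 active = duplicate-averaged calcium signal over 20% of the ionomycin maximum, relative to buffer baseline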;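 also: each well's signal is peak minus trough fluorescence divided by its pre-addition baseline; 0% = buffer wells and 100% = ionomycin wells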
YFP-HEK293 quench: counter-screen for TMEM16A inhibitors: effect in parental YFP-HEK293 cells. shares compounds with ANO1 block. iodide YFP quench, ionomycin. YFP ratio F(max-min)/F0 at 10 µM. 2,300 tested, under 10 active. AID 652233;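 active = yellow fluorescent protein signal ratio exceeding the buffer control mean by over 5 SD of those controls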;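 also: ratio is mean of duplicate wells from kinetic YFP trace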
ClC-1 rat inh: selectivity of TMEM16A inhibitors: inhibition of rat ClC-1 chloride channel. shares compounds with ANO1 block. CHO ClC-1-YFP, iodide influx fluorescence quench; iodide control reads 0, buffer control 100. ratio percent, % at 10 µM. 2,300 tested, under 10 active. AID 652236;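 active = duplicate-mean ratio percent above the mean of iodide-only control wells, which defines zero, plus 5 of their SD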;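 also: higher percent means stronger block of ClC-1 iodide influx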
An asterisk follows results filed as active; i = inactive; nt = no result shown.

SMILES	ANO1 block	DAGLB inh	ABCB6 inh 2	iPSC survival up	TMEM16A act	TMEM16A reconf	HEK293 Ca mobil	YFP-HEK293 quench	ClC-1 rat inh
CC(C)[C@H](NC(=O)c1ccc(Cl)cc1Cl)C(=O)NNc1cccc(C(=O)O)c1	nt	-2.9	270.0	-1.3	i	nt	nt	nt	nt
COC(=O)Nc1ccc(S(=O)(=O)N2CCC(Cc3ccccc3)CC2)cc1	100*	-5.5	93.0	2.5	i	i	i	-1.09	-7.0
O=C(C[C@@H]1C/C=C\C[C@H](Cc2ccc(F)cc2)C(=O)OC[C@H]2CCCN2C1=O)NCCO	nt	-0.3	102.0	0.5	nt	nt	nt	nt	nt
COc1c(C(=O)Nc2ccc(Cc3ccncc3)cc2)ccc2ccccc12	100*	-2.6	98.0	-1.3	i	i	i	-1.14	-8.5
C=CCn1c(NC(=O)c2ccccc2Cl)c(C#N)c2nc3ccccc3nc21	100*	0.9	102.0	-0.9	i	54.5%*	i	-0.881	-25.5
CCCc1cc(=O)[nH]c(SCCc2ccccc2)n1	i	-4.9	96.0	-0.2	i	nt	nt	nt	nt
CCN1CCN(CCCNC(=O)c2ccc(/C=C3/Sc4ccccc4N(Cc4ccccc4F)C3=O)cc2)CC1	i	-3.1	101.0	-0.2	i	25.0%*	i	-1.27	-6.5
O=C(CN1CCC(c2nc3ccccc3[nH]2)CC1)Nc1ccc2c(c1)OCO2	100*	-0.6	94.0	1.5	i	i	i	-1.24	-1.5
CCn1cnc2scc(-c3ccccc3)c2c1=O	100*	-3.2	103.0	-0.2	i	i	i	-1.13	-11.5
CCOC(=O)C1=C(C)N(CCCCCC(=O)O)C(=O)NC1c1cccc([N+](=O)[O-])c1 (stereo unspecified)	i	0.3	97.0	-2.4	i	nt	nt	nt	nt
COc1ccc(OC)c(/C=C/c2nc3ccccc3[nH]c2=O)c1	i	-3.7	95.0	-0.4	i	i	i	-1	15.5
CCOC(=O)c1ccc(NC(=O)C2CCCN(S(=O)(=O)c3ccc(F)cc3)C2)cc1 (stereo unspecified)	25*	-0.4	79.0	-3.5	i	17.5%*	i	-1.11	-4.5
O=C(NC1=NCCS1)c1ccc(Cl)c(S(=O)(=O)N2CCCCC2)c1	i	-3.5	88.0	-0.5	i	nt	nt	nt	nt
Cc1cc(Br)c(NC(=O)Cn2c([N+](=O)[O-])cnc2C)cc1C	i	-1.5	100.0	-0.5	i	nt	nt	nt	nt
CC(C)c1cc(C(=O)N2CCCC(CCC(=O)NCc3ccccc3F)C2)n(C)n1 (stereo unspecified)	100*	-2.1	94.0	0.7	i	i	i	-1.08	-16.0
Cc1nnc(SCc2cccc(Oc3ccccc3)c2)n1N	25*	-0.7	98.0	3.0	i	i	i	-1.01	-19.5
CCCn1nnnc1NCc1ccccc1OCc1cccs1	i	-4.8	103.0	-0.9	i	nt	nt	nt	nt
CCn1cc(C(=O)NCc2ccccn2)c(=O)c2cc(F)c(N3CCN(C)CC3)cc21	i	-2.7	102.0	-2.2	i	i	i	-1.25	-0.5
Cc1ccsc1/C=N/Nc1ncc(Cl)cc1Cl	100*	-1.2	86.0	-0.2	i	40.5%*	i	-0.937	-7.5
COc1ccc(OC)c(-c2cc(C3CCN(c4cc(Cl)nc(N)n4)CC3)[nH]n2)c1	100*	2.1	98.0	0.2	i	i	i	-1.24	-19.5
COc1ccc(C(=O)C2CN(c3ccccc3)CC2c2ccc(Cl)cc2)cc1 (stereo unspecified)	25*	-2.7	99.0	5.3	i	i	i	-1.12	-5.5
COCc1ccc(C(=O)N2CCCC(C(=O)c3ccc(SC)cc3)C2)o1 (stereo unspecified)	i	-2.1	94.0	-0.2	i	nt	nt	nt	nt
Cc1cc(S(=O)(=O)N2CCN(Cc3ccc4c(c3)OCO4)CC2)cc(C)c1N1CCCC1=O	100*	-6.0	98.0	-3.5	i	33.0%*	i	-1.09	-14.5
O=C(Nc1nc(-c2cccs2)cs1)c1ccc(S(=O)(=O)N2CCCC2)cc1	25*	-5.1	89.0	-0.4	i	i	i	-1.28	-13.5
CC(C)c1ccc(NC2CCCN(C(=O)c3ccoc3)C2)cc1 (stereo unspecified)	i	-2.7	93.0	1.0	i	nt	nt	nt	nt
SMILES	ANO1 block	DAGLB inh	ABCB6 inh 2	iPSC survival up	TMEM16A act	TMEM16A reconf	HEK293 Ca mobil	YFP-HEK293 quench	ClC-1 rat inh
CC1(C)Cc2c(cnn2-c2ccc(F)cc2)C(NC(=O)c2ccco2)C1 (stereo unspecified)	i	-0.4	97.0	-0.4	i	nt	nt	nt	nt
COc1c(/C=C2\SC(=Nc3ccccc3Cl)NC2=O)cccc1[N+](=O)[O-]	i	10.7	95.0	0.2	i	nt	nt	nt	nt
COc1ccc(C2C(C#N)=C(C)NC3=C2C(=O)c2ccccc23)cc1 (stereo unspecified)	i	-1.2	97.0	-0.9	i	nt	nt	nt	nt
CC12CC3(C)CC(C)(C1)CC(C(=O)NC1=NCCS1)(C2)C3	25*	-3.0	99.0	0.6	i	i	i	-1.14	-4.5
O=C(NCCc1cccc(C(F)(F)F)c1)C1CCC(=O)N(C2CC2)C1 (stereo unspecified)	i	6.1	104.0	-0.3	i	nt	nt	nt	nt
O=C(NC1=NCCS1)c1ccc(Cl)c(S(=O)(=O)N2CCCC2)c1	25*	-0.5	94.0	1.2	i	i	i	-0.977	-6.0
COc1cc(/C=C2/CCC/C(=C\c3cc(O)c(OC)c(Cl)c3)C2=O)cc(Cl)c1O	i	9.6	112.0	-1.3	i	i	i	-0.782	-38.0
COC(=O)c1ccc(C2=NOC(C)(c3nnc(Cc4ccccc4)o3)C2)cc1 (stereo unspecified)	i	-2.8	89.0	-0.9	i	nt	nt	nt	nt
CC(CCc1ccc(O)cc1)NCCC(c1ccccc1)c1ccccc1 (stereo unspecified)	i	0.7	101.0	-0.7	i	nt	nt	nt	nt
Cc1nc(C(F)(F)F)c(C(=O)NC(=O)Nc2ccc(OC(F)(F)F)cc2)s1	100*	-0.7	92.0	-0.8	i	i	i	-1.06	3.5
COc1ccc(N2CCN(CCCn3cnc4c(SC)ncnc43)CC2)cc1	nt	0.2	96.0	2.8	nt	nt	nt	nt	nt
COCCn1c(SCC(=O)NCc2ccccc2)nc2ccccc21	i	0.6	96.0	0.8	i	nt	nt	nt	nt
CCc1nc(NCc2ccco2)c2oc3ccccc3c2n1	i	-4.0	105.0	0.1	i	nt	nt	nt	nt
Cc1ccc(NC(=O)c2c(C(F)(F)F)nn(C)c2SCc2ccc(Cl)cc2)cc1C	i	-23.5	94.0	-0.5	i	nt	nt	nt	nt
CC1CN(C(=O)c2cccc(S(=O)(=O)N3CCN(c4ccc(F)cc4)CC3)c2)CC(C)O1 (stereo unspecified)	i	-0.7	93.0	0.3	i	nt	nt	nt	nt
